Where “and” joins values, the source holds several entries; their conditions need not be identical. Equal values may be shown once. Inconclusive results are not listed. Calls of active or inactive are those of the source. Unless noted, the call rests on the fitted dose curve; in most records, active means well fitted curve in the direction sought with a large enough effect in the repeat runs; inconclusive means weak or mixed curves; inactive means no such curve, though single readings can be large; an effect the other way counts as inactive or inconclusive.

Assay [1] is described as follows: qHTS assay to identify small molecule agonists of the RXR signaling pathway - cell viability counter screen (AID 1159529). Further: nearly all actives have a fitted effect of over 50% in size. Further: potency means the concentration at half of the fitted maximal effect. The essentials:
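RXR-alpha-UAS-bla HEK 293T cells in medium with 2% charcoal-stripped FBS were pre-incubated 5 hr, then compound-treated 16 hr at 37 C. Viability was read by CellTiter-Glo luminescence in the same wells as the beta-lactamase assay, with tetraoctyl ammonium bromide as positive control.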
In general terms: Quantitative high-throughput screening tests each substance at several concentrations.

The nature of assay [2]: qHTS assay to identify small molecule antagonists of the retinoid acid receptor (RAR) signaling pathway - cell viability counter screen (AID 1159551). Further: nearly all actives have a fitted effect of over 35% in size. Further: potency means the concentration at half of the fitted maximal effect. The essentials: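 C3RL4 cells were seeded overnight at 37 C, then treated with compounds plus 1 uM (final) retinol for 6 h at 37 C. Viability was read as ATP by CellTiter-Glo luminescence after 30 min at room temperature.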

Assay [3] is described as follows: qHTS assay to identify small molecule antagonists of the retinoic acid receptor (RAR) signaling pathway (AID 1159552; further: nearly all actives have a fitted effect of over 50% in size; further: potency means the concentration at half of the fitted maximal effect). The procedure, abridged:
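Retinol signaling pathway inhibitors screened in C3RL4 RARE-luciferase reporter cells seeded overnight at 37 C, then compounds added with 1 uM (final) retinol as pathway substrate. After 6 hr at 37 C, luciferase luminescence read after 30 min at room temperature.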

Assay [4] in a line: qHTS assay to identify small molecule agonists of the retinoic acid receptor (RAR) signaling pathway (AID 1159553). The essentials: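 C3RL4 cells carrying a RARE luciferase reporter were plated overnight at 37 C, then exposed to compounds in DMSO for 6 hr at 37 C and 5% CO2. Luminescence was read 30 min after luciferase reagent addition at room temperature.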
The target in assay [5] is Luciferin 4-monooxygenase (Photinus pyralis) (UniProt P08659). Briefly: qHTS assay to identify small molecule inhibitors of firefly luciferase (AID 1224835). Further: nearly all actives have a fitted effect of over 25% in size. Further: potency means the concentration at half of the fitted maximal effect. The essentials: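 Inhibition of purified Photinus luciferase is measured by luminescence. Substrate levels (D-luciferin, ATP) sit at their KM values. Each compound is tested in a concentration series.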
Sequence of Luciferin 4-monooxygenase (Photinus pyralis) (P08659 whole entry, looked up): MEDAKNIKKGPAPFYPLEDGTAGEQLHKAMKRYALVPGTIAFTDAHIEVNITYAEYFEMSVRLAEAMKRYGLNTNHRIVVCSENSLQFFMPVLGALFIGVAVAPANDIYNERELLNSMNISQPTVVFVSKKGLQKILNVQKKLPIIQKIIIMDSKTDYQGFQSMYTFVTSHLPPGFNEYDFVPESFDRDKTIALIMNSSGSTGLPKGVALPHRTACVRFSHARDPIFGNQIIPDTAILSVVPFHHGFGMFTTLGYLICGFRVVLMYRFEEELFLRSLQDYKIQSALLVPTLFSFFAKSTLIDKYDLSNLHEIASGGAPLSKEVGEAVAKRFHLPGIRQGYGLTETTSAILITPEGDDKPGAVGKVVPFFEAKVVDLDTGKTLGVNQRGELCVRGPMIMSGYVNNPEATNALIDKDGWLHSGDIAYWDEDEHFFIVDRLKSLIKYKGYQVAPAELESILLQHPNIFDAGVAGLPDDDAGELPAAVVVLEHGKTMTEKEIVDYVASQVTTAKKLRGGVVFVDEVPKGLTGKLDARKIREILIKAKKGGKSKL
The target in assay [6] is Nuclear receptor subfamily 1 group I member 3 (Homo sapiens) (UniProt Q14994). Description: qHTS assay to identify small molecule antagonists of the constitutive androstane receptor (CAR) signaling pathway (AID 1224838). Further: nearly all actives have a fitted effect of over 40% in size. Further: potency means the concentration at half of the fitted maximal effect. The essentials: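 HepG2 cells stably co-transfected with hCAR and a CYP2B6-2.2kb luciferase reporter were seeded 4 h before compound addition at 15 concentrations. Cells were stimulated with 50 nM CITCO (final) for 24 h at 37 C; luciferase luminescence was then read.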
Sequence of Nuclear receptor subfamily 1 group I member 3 (Homo sapiens) (Q14994 whole entry, looked up): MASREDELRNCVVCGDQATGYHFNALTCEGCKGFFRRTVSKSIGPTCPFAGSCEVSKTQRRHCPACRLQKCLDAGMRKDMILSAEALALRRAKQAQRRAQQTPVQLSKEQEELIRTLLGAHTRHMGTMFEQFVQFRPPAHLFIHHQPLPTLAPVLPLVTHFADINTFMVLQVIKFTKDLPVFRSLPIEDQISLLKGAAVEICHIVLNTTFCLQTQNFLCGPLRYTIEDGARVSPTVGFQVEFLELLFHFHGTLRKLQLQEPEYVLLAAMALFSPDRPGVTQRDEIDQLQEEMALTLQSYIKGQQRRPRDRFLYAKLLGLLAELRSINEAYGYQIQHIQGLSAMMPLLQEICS

For assay [7] the target is unchanged. Description: qHTS assay to identify small molecule agonists of the constitutive androstane receptor (CAR) signaling pathway (AID 1224839). Further: nearly all actives have a fitted effect of over 15% in size. Further: potency means the concentration at half of the fitted maximal effect. The essentials:
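HepG2 cells stably co-transfected with hCAR and a CYP2B6-2.2kb luciferase reporter; compounds at 15 concentrations with 0.75 uM PK11195 present. After 24 hr at 37 C, luciferase read by ONE-Glo luminescence.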

Assay [8] can be described thus: qHTS assay to identify small molecule agonists of the estrogen related receptor signaling pathway with the pleiotropic PPARgamma coactivator (PGC) from Tox21 10K library (AID 1224842). Further: nearly all actives have a fitted effect of over 15% in size. The essentials: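 Luminescence from One-Glo (30 min, room temperature) measured after PGC/ERR cells had 18 h at 37 C with pinned compound (23 nL in DMSO). Cells had been seeded at 2,000 per well and pre-incubated 6 h.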

Assay [9] has as its target Thyrotropin receptor (Homo sapiens) (UniProt P16473). Description: qHTS assay to identify small molecule agonists of the thyroid stimulating hormone receptor (TSHR) signaling pathway (AID 1224843; calls by dose curve; further: nearly all actives have a fitted effect of over 45% in size; further: potency means the concentration at half of the fitted maximal effect). The procedure, abridged:
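Screening of the Tox21 10K collection used HEK293 cells engineered with TSHR at 800 cells per well. After a 30-min room-temperature compound exposure, HTRF cAMP reagents were added and fluorescence recorded 1 h later.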

A short description of assay [10]: qHTS assay to identify small molecule antagonists of the estrogen related receptor (ERR) signaling pathway from Tox21 library - cell viability counter screen (AID 1224834). Further: nearly all actives have a fitted effect of over 30% in size. Further: potency means the concentration at half of the fitted maximal effect. The essentials: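 ERR reporter cells were plated 6 h before compound addition, then exposed to test compounds in DMSO for 17.5 h at 37 C. Viability was read as CellTiter-Fluor fluorescence after a 30-minute incubation at 37 C.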

A short description of assay [11]: qHTS assay to identify small molecule agonists of the constitutive androstane receptor (CAR) signaling pathway - cell viability counter screen (AID 1224836). Further: nearly all actives have a fitted effect of over 45% in size. Further: potency means the concentration at half of the fitted maximal effect. The essentials: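 HepG2 cells stably carrying hCAR and a CYP2B6-2.2kb reporter; 15-concentration compounds plus PK11195 (final 0.75 uM), 23 hr at 37 C/5% CO2. Viability read by CellTiter-Fluor fluorescence.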

Assay [12] can be described thus: qHTS assay to identify small molecule antagonists of the constitutive androstane receptor (CAR) signaling pathway - cell viability counter screen (AID 1224837). Further: nearly all actives have a fitted effect of over 45% in size. Further: potency means the concentration at half of the fitted maximal effect. The procedure, abridged:
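HepG2 cells stably expressing hCAR and a CYP2B6-2.2kb reporter were plated and pre-incubated 4 hr at 37 C/5% CO2, then given compounds at 15 concentrations plus 50 nM CITCO (final). After 23 hr, viability was read by CellTiter-Fluor fluorescence.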

Assay [13] can be described thus: qHTS assay to identify small molecule antagonists of the estrogen related receptor signaling pathway with the pleiotropic PPARgamma coactivator (PGC) from Tox21 10K library - cell viability counter screen (AID 1224840; active means well fitted cell-killing curve with a large enough effect in the repeat runs, not every such curve was filed as active; further: nearly all actives have a fitted effect of over 40% in size; further: potency means the concentration at half of the fitted maximal effect). The essentials: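 PGC/ERR cells were seeded at 2,000 cells/well and left 6 hours at 37 C/5% CO2 before pin-tool addition of compounds in DMSO. After 17.5 hours at 37 C, CellTiter-Fluor was added and fluorescence read 30 minutes later.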

A short description of assay [14]: qHTS assay to identify small molecule antagonists of the estrogen related receptor signaling pathway with the pleiotropic PPARgamma coactivator (PGC) from Tox21 10K library (AID 1224841; call rule not given here; further: actives are mostly falling curves and most rising ones were filed inactive; nearly all actives have a fitted effect of over 50% in size; further: potency means the concentration at half of the fitted maximal effect). The essentials: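 PGC/ERR reporter cells were seeded at 2,000 cells/well and held 6 hours at 37 C/5% CO2 before pin-tool addition of compounds in DMSO. After 18 hours at 37 C, One-Glo was added and luminescence read after 30 minutes at room temperature.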

Sequence of Thyrotropin receptor (Homo sapiens) (P16473 whole entry, looked up): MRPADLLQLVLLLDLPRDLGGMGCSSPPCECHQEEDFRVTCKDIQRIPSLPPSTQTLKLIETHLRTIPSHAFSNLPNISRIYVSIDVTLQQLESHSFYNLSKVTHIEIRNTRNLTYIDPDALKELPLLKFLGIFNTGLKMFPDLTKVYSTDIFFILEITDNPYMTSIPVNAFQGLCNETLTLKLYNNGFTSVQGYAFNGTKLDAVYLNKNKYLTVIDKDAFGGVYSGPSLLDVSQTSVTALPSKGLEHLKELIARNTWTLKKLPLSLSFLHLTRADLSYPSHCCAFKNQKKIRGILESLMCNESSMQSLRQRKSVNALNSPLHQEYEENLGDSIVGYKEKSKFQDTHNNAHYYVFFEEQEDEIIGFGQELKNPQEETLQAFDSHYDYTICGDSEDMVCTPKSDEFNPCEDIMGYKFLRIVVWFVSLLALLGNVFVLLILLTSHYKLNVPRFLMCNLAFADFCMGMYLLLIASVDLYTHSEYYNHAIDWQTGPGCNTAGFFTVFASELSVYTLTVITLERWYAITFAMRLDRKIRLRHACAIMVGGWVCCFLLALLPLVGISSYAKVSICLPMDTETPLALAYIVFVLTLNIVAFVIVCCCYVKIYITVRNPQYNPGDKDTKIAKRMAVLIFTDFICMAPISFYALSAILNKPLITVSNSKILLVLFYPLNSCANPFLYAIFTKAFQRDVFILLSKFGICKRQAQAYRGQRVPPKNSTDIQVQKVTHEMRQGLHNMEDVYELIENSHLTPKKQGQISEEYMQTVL

For the compound `COP(=O)(OC)Oc1ccc([N+](=O)[O-])cc1`, the Potency result in assay [1], in assay [2], in assay [3], in [4], in [5] and in [6] was “inactive” each time. In addition, the Potency result in assay [7], in [8] and in assay [9] was “inactive” throughout.

For the compound `[F][Sn]([c]1ccccc1)([c]1ccccc1)[c]1ccccc1`, the Potency in [1] was 0.692 µM (active); in assay [2], 17.2 µM (active); in assay [3], 0.243 µM (active); in assay [10], 1.09 µM (active); in [5], 5.03 µM (active); in [11], 1.09 µM (active). Moreover, the figures for the Potency in [12] and in assay [13] were 1.09 µM (active) and 0.611 µM (active), respectively. In assay [8], the Potency result was “inactive”.

For `CCNS(=O)(=O)C(F)(F)C(F)(F)C(F)(F)C(F)(F)C(F)(F)C(F)(F)C(F)(F)C(F)(F)F`, the Potency entry in assay [1], in assay [2], in assay [3], in [10], in [5] and in assay [11] was “inactive” each time. In addition, the Potency result in assay [12], in assay [6], in assay [7], in assay [13] and in [8] was “inactive” in each case.

For `CC(C)c1c(CN(C)C(C)Cc2ccccc2)n(C)n(-c2ccccc2)c1=O` (centres undefined), the Potency entry in [1], in [2], in assay [3], in assay [4], in assay [5] and in [12] was “inactive” in each case. Also, the Potency entry in [6] and in assay [13] was “inactive” each time.

For the compound `COc1ccc2[nH]cc(CCN(C(C)C)C(C)C)c2c1`, the Potency result in assay [1], in assay [2], in assay [3], in assay [10], in assay [5] and in [11] was “inactive” each time. The Potency entry in assay [6], in assay [7], in assay [13] and in assay [9] was “inactive” in each case.

In the case of `Cc1ccc([N+](=O)[O-])[c]2c1[O][Hg]2`, the Potency in assay [1] is 3.01 µM (active); in assay [2], 6.68 µM (active); in assay [3], 1.5 µM (active); in assay [10] it was 5.31 µM (active); in assay [5] it was 17.4 µM (active); in assay [11], 9.44 µM (active). The Potency in assay [12] is 6.68 µM (active); in [6] it was 9.44 µM (active); in assay [13], 5.96 µM (active).

For `CCN(CC)CCc1c[nH]c2ccccc12`, the Potency entry in [1], in assay [2], in [3], in assay [10], in assay [5] and in [11] was “inactive” in each case. Moreover, the Potency entry in assay [12], in assay [13] and in [9] was “inactive” throughout.

For `C[C@]12C/C(=C/O)C(=O)C[C@@H]1CC[C@@H]1[C@@H]2CC[C@@]2(C)[C@H]1CC[C@]2(C)O`, the Potency in assay [1] is 24.8 µM (active); in assay [3] it was 24.6 µM (active) and 26.6 µM (active); in [10], 55 µM (active). Moreover, the Potency entry in [2], in [5], in assay [11], in [12], in assay [6] and in assay [13] was “inactive” throughout. For the same compound, in assay [9], the Potency entry was “inactive”.

`N#Cc1sc2c(=O)c3ccccc3c(=O)c=2sc1C#N`: the Potency is 9.77 µM (active) in [1]; 27.3 µM (active) in assay [2]; 30.6 µM (active) in assay [3]; 48.6 µM (active) in assay [10]; 4.48 µM (active) in assay [5]; 8.63 µM (active) in assay [11]. For the same compound, the Potency in [12] was 6.11 µM (active); in assay [6], 8.63 µM (active); in assay [7] it was 2.17 µM (active); in assay [13], 48.6 µM (active). The Potency result in assay [8] is “inactive”.

For `O=C1C2(Cl)C3(Cl)C4(Cl)C(Cl)(Cl)C5(Cl)C3(Cl)C1(Cl)C5(Cl)C24Cl` (centres undefined), the Potency in assay [1] is 24.1 µM (active) and 41.8 µM (active); in assay [2], 47.8 µM (active); in assay [3], 21.3 µM (active) and 29.3 µM (active); in [10] it was 53.6 µM (active) and 58.5 µM (active); in assay [11], 60.1 µM (active); in assay [12] it was 60.1 µM (active). The Potency in assay [6] is 23.9 µM (active) and 52.2 µM (active); in assay [13], 47.8 µM (active) and 58.5 µM (active); in assay [14] it was 53.6 µM (active). Also, the Potency entry in assay [5] and in [8] was “inactive” in each case.

As to `C=C(C)C(=O)[O][Sn]([CH2]CCC)([CH2]CCC)[CH2]CCC`, the Potency is 1.1 µM (active) in assay [1]; 7.7 µM (active) in assay [2]; 2.73 µM (active) in assay [3]; 1.72 µM (active) in [10]; 35.6 µM (active) in assay [5]; 0.77 µM (active) in [11]. The Potency in assay [12] was 0.864 µM (active); in [6], 0.273 µM (active); in [13], 0.864 µM (active); in [9], 0.486 µM (active). Also, the Potency result in assay [7] and in assay [8] was “inactive” each time.

Turning to `N#CSCc1ccccc1`, the Potency result in assay [1], in assay [2], in assay [10], in assay [5], in assay [11] and in assay [12] was “inactive” each time. For the same compound, the Potency result in assay [7] and in assay [9] was “inactive” in each case. Also, the Potency in assay [3] was 48.8 µM (active).

In the case of `Oc1cc(Cl)c(Cl)c(Cl)c1Cl`, the Potency entry in [1], in assay [2], in assay [4] and in assay [9] was “inactive” in each case. Besides, in assay [3], the Potency was 53.2 µM (active).

Regarding `Nc1nc(N)c(N)c(N)n1`, the Potency result in [1], in [2], in assay [3], in assay [4], in assay [5] and in assay [8] was “inactive” in each case. Also, the Potency result in assay [9] is “inactive”.

In the case of `CCN1CCC2(CC1)COc1cc3c(cc12)N(C(=O)c1ccc(-c2ccc(-c4nnc(C)o4)cc2C)cc1)CC3`, the Potency in assay [1] is 3.59 µM (active); in assay [3], 56.4 µM (active); in assay [10] it was 17.8 µM (active); in assay [11], 44.8 µM (active); in assay [12] it was 50.2 µM (active); in assay [6], 44.8 µM (active). Further, the Potency in assay [13] was 17.8 µM (active). In addition, the Potency entry in assay [5], in assay [7] and in [8] was “inactive” each time.

`[Cl-].[Cl-].[Sn+2]`: the Potency entry in assay [1], in [2], in [10], in assay [11], in assay [12] and in assay [13] was “inactive” each time.

For the compound `Cc1cnc2c(C(=O)O)c(Cl)ccc2c1`, the Potency result in assay [1], in assay [2], in assay [10], in [5], in assay [11] and in assay [12] was “inactive” in each case. The Potency result in [13] and in assay [14] was “inactive” throughout.

Values taken from PubChem BioAssay (Tox21).
